# Reference: PubChem BioAssay AID1970 (National Center for Advancing Translational Sciences (NCATS), 2009)
# Inconclusive results are not listed. Activity calls are given as the source filed them. The call rests on the fitted dose curve; in most records, active means well fitted inhibition curve with a large enough effect; inconclusive means small, poorly fitted or top-dose-only effect; inactive means flat fitted curve, though single readings scatter.
# Molecular target: Dual specificity protein kinase CLK4 (Homo sapiens) (UniProt Q9HAZ1)
# Assay: Confirmation Assay for Inhibitors of CDC-like Kinase 4 (Kinase-Glo Assay)
# Conditions: recombinant Clk4, Kinase-Glo ATP depletion luminescence
# Protocol: NIH Molecular Libraries Probe Production Centers Network [MLPCN] NIH Chemical Genomics Center [NCGC] MLPCN Grant: 1R03MH084827-01 Assay Submitter (PI): Tom Misteli NCGC Assay Overview: Clk4 (Invitrogen, cat# PV3839) was assayed using ATP and the RS repeat peptide (AnaSpec cat # 61722) as substrates. Following the Clk4 reaction, the remaining ATP levels were detected using Promega Kinase-Glo technology wherein the remaining ATP from the kinase reaction is detected using Ultra-Glo luciferase and D-luciferin which generates a bioluminescence signal from the ATP.
# NCGC Assay Protocol Summary: Two uL/well of substrate-buffer solution (100 uM RS peptide, 1 uM ATP, 25 mM Tris pH7.5, 10 mM MgCl2, 0.5 mM EGTA, 2.5 mM DTT, 0.01% Triton X-100 final concentration) was dispensed into 1536-well, assay plates (Greiner, solid white medium-binding plates) with Aurora Discovery BioRAPTR Flying Reagent Dispenser (FRD; Beckton-Dickenson). Using a Kalypsys pin tool equipped with a 1536-pin tool, 23 nL of compound solution was transferred to the assay plate. […] Luminescence was detected with the ViewLux plate reader (Perkin Elmer, Waltham, MA) after 5 min incubation using a 5 second exposure time and 2x binning.
# Chain of Dual specificity protein kinase CLK4 (Homo sapiens) (Q9HAZ1 whole entry, looked up): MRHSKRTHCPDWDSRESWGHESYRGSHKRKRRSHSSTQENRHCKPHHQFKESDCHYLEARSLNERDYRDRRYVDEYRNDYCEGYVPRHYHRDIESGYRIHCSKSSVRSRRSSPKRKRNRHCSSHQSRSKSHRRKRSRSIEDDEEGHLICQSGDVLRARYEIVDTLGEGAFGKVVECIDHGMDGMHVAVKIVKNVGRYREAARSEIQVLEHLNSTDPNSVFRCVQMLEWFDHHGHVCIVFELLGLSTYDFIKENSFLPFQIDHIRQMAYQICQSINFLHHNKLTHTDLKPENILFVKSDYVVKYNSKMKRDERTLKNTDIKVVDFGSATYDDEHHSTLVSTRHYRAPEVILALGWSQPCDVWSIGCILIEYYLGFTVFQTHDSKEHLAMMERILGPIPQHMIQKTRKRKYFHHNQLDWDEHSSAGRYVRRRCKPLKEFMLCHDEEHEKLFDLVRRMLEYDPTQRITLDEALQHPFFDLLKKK
structure (smiles),measurement,value
COc1ccc2c(c1)[nH]c1c(C)nccc12,Potency,67.1 nM (active)
